The panel holds about 83,000 compounds, 20% with a hit somewhere; the sample as a whole holds those more often.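 For each line, cells grew in 96-well plates with the test compound present at a single concentration for 48 hours.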 Unmarked numbers belong to inactive results. Activity calls are given as the source filed them. Rule for the calls: active = growth percent below 10; inactive = the rest.

The assay relates to HL-60(TB) leukemia. The experiment in a line: NCI-60 one-dose screen, 48 h (100 = growth as untreated, 0 = no growth, -100 = all killed). The following applies: 10 µM unless noted.
On to `CC[C@]12C=CCN3CC[C@@]4(c5cc(NC(=O)COc6cc(O)c7c(=O)cc(-c8ccccc8)oc7c6)c(OC)cc5N(C)[C@H]4[C@@](O)(C(=O)OC)[C@@H]1OC(C)=O)[C@@H]32`, for which the growth is -44.9% (active).

For the compound `COc1cc(/C=C/C(=O)c2cc(OC)c(OC)c(OC)c2)ccc1OCc1ccc(F)cc1`, the growth was 9.93% (active).

Turning to `O=C(O)CCCCCN1C(=O)/C(=C/c2ccc(O)c(O)c2)SC1=S`, the growth is 101%. The result for `Oc1ccccc1/C=N/Nc1nc(N/N=C/c2ccccc2O)nc(N2CCOCC2)n1` reads 3.74% (active).

As for `CN1CCN(c2ccc(Nc3nc(NCCNC(=O)c4ccc(F)cc4)c4sccc4n3)cc2)CC1`, the growth is 34.3%. The result for `Cc1cc(Br)ccc1-n1cc(C#N)c(N)c1C(=O)c1ccc(Br)cc1` reads 110%. The value for `CCN(CC)Cc1c(-c2cccc(OC(F)(F)F)c2)[nH]c2ccc(N3CCCC3)cc2c1=O` was 72.9%; that for `O=C(O)CC1CCN(c2ccc3nnc(Cl)n3n2)CC1` was 104%; that for `CCCCCCCCCC[C@@H](C)[C@@H]1CC(=O)N[C@H]([C@@H](C)O)C(=O)N[C@@H](C)C(=O)N[C@H](C)C(=O)N[C@@H](CCC(N)=O)C(=O)N[C@H](Cc2ccc(O)cc2)C(=O)N[C@@H](C(C)CC)C(=O)O1` (some centres undefined) was 65%. On to `Cn1cc(-c2nc(N)nnc2-c2c[nH]c3ccc(Br)cc23)c2cc(F)ccc21`, for which the growth was 75.3%.

As to `COc1ccccc1C(=O)CSc1nc(Nc2ccc(S(N)(=O)=O)cc2)c2ccccc2n1`, the growth is 94.5%. In the case of `COc1c(N2CC3CCCNC3C2)c(F)cc2c(=O)c(C(=O)N/N=C/c3ccc(F)cc3)cn(C3CC3)c12` (centres undefined), the growth is 72.8%. Turning to `COc1ccccc1/C=C/C(=O)c1nnn(-c2ccc(C(=O)O)cc2)c1C`, the growth was 83.2%. The value for `CN(C)c1ccc(/C=C2\Cc3c(F)ccc(Br)c3C2=O)cc1` was 79.6%; that for `CCOC(=O)c1ccc(NC2=C(Cl)C(=O)c3nc(C)ccc3C2=O)cc1` was 47.5%; that for `CC(=O)N1N=C(c2cc3ccccc3oc2=O)CC1c1cn(-c2ccccc2)nc1-c1ccc(C)cc1` (centres undefined) was 107%. With `COc1cc2nc(-c3ccc(Cl)cc3)cc(OCCCNCC3CCCO3)c2cc1OC` (centres undefined), the growth was 32.1%.

Turning to `CCCCCCOC(=O)c1cc(-c2ccc(F)cc2)nc2ccccc12`, the growth was 77.8%. The value for `O=C(CN1CCN(c2cc(=O)n(-c3ccccc3)c3ccccc23)CC1)Nc1ccc([N+](=O)[O-])cc1` was 85%; that for `O=c1[nH]c2ccccc2cc1CSc1ccccc1Nc1nccc(-c2ccc(C(F)(F)F)cc2)n1` was 90%.

Turning to `Clc1ccc(Cc2nnc3sc(-c4cccnc4)nn23)cc1`, the growth was 97.2%. In the case of `CCC(=C(c1ccc(OCCN2CCCCCC2)cc1)c1ccc(OCCN2CCCCCC2)cc1)c1ccc(Cl)cc1`, the growth was -38.8% (active).

For `NC(=O)n1c(=O)n(-c2cccc(C(F)(F)F)c2)c(=O)c2cc(-c3ccc(F)cc3F)ccc21`, the growth is -49.4% (active). The result for `O=C(CN1CCN(c2cc(=O)[nH]c3ccc(F)cc23)CC1)Nc1ccc(Cl)cc1` reads 87.6%; that for `COc1cc(OC)c(S(N)(=O)=O)cc1C(=O)/C=C/c1ccccc1`, 5.25% (active). The value for `COc1cc2oc(-c3cccc(NC(=O)c4cc(NC(=O)[C@H](C)NC(=O)OC(C)(C)C)ccc4C)c3)cc(=O)c2c(OC)c1OC` was 62.6%; that for `O=C(Nc1cccc(C(F)(F)F)c1)N1CCN(c2cc(-c3cn(-c4ccccc4)nc3-c3cccc(O)c3)ccn2)CC1` was 20.9%; that for `CCNC(=O)N1CCc2cc(OC)c(OCCc3ccc(OC)nc3)cc2C1c1ccc(C)cc1C` (centres undefined) was 8.48% (active). The value for `CN(C)c1ccc(-c2c(NC(C)(C)C)nc3c(OCCc4ccccc4)cccn23)cc1` was -32.7% (active); that for `O=C(Nc1ccc2c(ccn2Cc2ccccn2)c1)c1ccnnc1` was 145%. Turning to `C#C[C@]1(O)CC[C@H]2[C@@H]3CC=C4c5sc(C6CCOCC6)nc5CC[C@]4(C)[C@H]3CC[C@@]21C`, the growth was 56.7%. The result for `Cc1ccc(S(=O)(=O)N/N=C/c2cn(-c3ccc(F)cc3)nc2-c2ccc(S(C)(=O)=O)cc2)cc1` reads 97.5%; that for `CSc1ccc(/C(=N/N=C(N)N)c2ccc(Cl)cc2)cc1`, -45.1% (active); that for `C#Cc1nc(/C=C/C(=O)NO)cs1`, -58.7% (active).

The record behind these values is PubChem BioAssay (NCI).
